# Experimental data from PubChem BioAssay (NCI).
# The panel holds about 83,000 compounds, 20% with a hit somewhere; the sample as a whole holds those more often.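 Growth was measured after 48 h exposure to one concentration of compound in 96-well plates. Values under 10 count as active.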 Unmarked numbers belong to inactive results. The source made the active and inactive calls.
# How the values were obtained:
# Test in all cases: NCI-60 one-dose screen, 48 h (100 = growth as untreated, 0 = no growth, -100 = all killed)
# Conditions in all cases: 10 µM unless noted
# HCT-15 colon = test system: HCT-15 colon
# HT29 colon = test system: HT29 colon
# SNB-75 CNS = test system: SNB-75 CNS
# SNB-19 CNS = test system: SNB-19 CNS
# U251 CNS = test system: U251 CNS
# PC-3 prostate = test system: PC-3 prostate
# SK-MEL-5 melanoma = test system: SK-MEL-5 melanoma
# UACC-62 melanoma = test system: UACC-62 melanoma
# LOX IMVI melanoma = test system: LOX IMVI melanoma
# SK-MEL-28 melanoma = test system: SK-MEL-28 melanoma
# SK-MEL-2 melanoma = test system: SK-MEL-2 melanoma
# EKVX NSCLC = test system: EKVX NSCLC
# SN12C renal = test system: SN12C renal
# UO-31 renal = test system: UO-31 renal
# TK-10 renal = test system: TK-10 renal
# ACHN renal = test system: ACHN renal
# CAKI-1 renal = test system: CAKI-1 renal
# A498 renal = test system: A498 renal
# CCRF-CEM leukemia = test system: CCRF-CEM leukemia
# MOLT-4 leukemia = test system: MOLT-4 leukemia
SMILES,growth (HCT-15 colon),growth (HT29 colon),growth (SNB-75 CNS),growth (SNB-19 CNS),growth (U251 CNS),growth (PC-3 prostate),growth (SK-MEL-5 melanoma),growth (UACC-62 melanoma),growth (LOX IMVI melanoma),growth (SK-MEL-28 melanoma) [%],growth (SK-MEL-2 melanoma),growth (EKVX NSCLC),growth (SN12C renal),growth (UO-31 renal),growth (TK-10 renal),growth (ACHN renal),growth (CAKI-1 renal),growth (A498 renal),growth (CCRF-CEM leukemia) [%],growth (MOLT-4 leukemia)
C[C@@H](Nc1ncnc2ccc(-c3cnc(Cl)c(NS(C)(=O)=O)c3)cc12)c1ccccc1,66%,64.6%,-14.7% (active),64%,67.9%,41.5%,66.3%,35.6%,40.2%,50.4,53.7%,19.8%,30.1%,26.9%,3.2% (active),43.1%,10.1%,-22.2% (active),42.6,20.8%
CCNC(=O)N1CCc2cc(OC)c(OCCc3ccc(OC)cc3)cc2C1c1ccc([N+](=O)[O-])cc1C (stereo not given),7.24% (active),4.69% (active),21%,28.4%,16.4%,23.4%,0.509% (active),30.4%,7.24% (active),47.8,22.3%,42.2%,44%,29.3%,54.8%,30.4%,27.2%,-16.8% (active),33.4,26.1%
COc1ccccc1-n1cc(C#N)c(N)c1C(=O)c1ccc(Br)cc1,35.1%,44.6%,74.5%,71.1%,66.8%,63.4%,77.4%,45.2%,66.2%,69,70.4%,85.4%,82.7%,73%,111%,98.9%,68.8%,60.6%,68.3,61.4%
CCCCCc1ccc(S(=O)(=O)Nc2cccc(-c3csc(NC(=O)CNCCN(C)C)n3)c2)cc1,26.5%,53.9%,87.5%,90.4%,69.4%,64.7%,73.2%,102%,33.2%,90.6,108%,81.4%,91.2%,74.8%,112%,96.4%,86.8%,76.9%,63.5,61.8%
c1cc(-c2nc3ccc4[nH]ncc4c3c3c2CCCC3)[nH]n1,34.8%,63.7%,60.3%,64.6%,65.7%,57.1%,76.9%,50.7%,58.4%,94.1,29.1%,60.8%,75%,50.7%,36%,32.6%,27.6%,16.2%,46.7,67.8%
CCO/C=N/C1=C(C#N)C(c2ccc(OC)cc2)c2sc3c(CC)cccc3c2O1 (stereo not given),22.4%,13.1%,-0.25% (active),37.8%,27.3%,26.9%,17.6%,27.6%,26%,67.2,41.4%,47.5%,43.6%,48.1%,69.3%,46.8%,50%,6.97% (active),22.4,26.8%
CC1(C)[C@@H](O)CC[C@]2(C)[C@H]3CC[C@@H]4[C@H]5[C@H](C(=O)/C=C\c6ccc([N+](=O)[O-])cc6)CC[C@]5(O)CC[C@@]4(C)[C@]3(C)CC[C@@H]12,27.5%,46.1%,42.1%,62.2%,69.9%,47.9%,75.8%,48.9%,-7.58% (active),46,102%,53.1%,73.5%,55.2%,123%,45.5%,27.4%,48.7%,12,22.9%
O=C(Nc1ccc(F)c(F)c1)c1cc(-c2ccc(F)cc2F)ccc1O,2.24% (active),88.6%,-0.285% (active),12.5%,11.4%,8.32% (active),-79.9% (active),-18.3% (active),2.89% (active),20,-11.3% (active),8.23% (active),-1.95% (active),-12.5% (active),14.2%,2% (active),-18.8% (active),-53.2% (active),15.2,2.67% (active)
COc1ccc(/C=N/NC2=NC3C(S2)N(C)C(=O)N3C)cc1 (stereo not given),28.4%,8.29% (active),8.09% (active),34.6%,27.2%,32.1%,31.1%,38.3%,32.7%,53.5,29.9%,38.5%,44.3%,45%,76.2%,42.7%,24%,-17.5% (active),15.5,20.3%
CC(=O)C1=C(C)NC(NNC(N)=S)=NC1c1ccccc1 (stereo not given),105%,109%,41.1%,98.8%,106%,99.9%,96.7%,93.3%,88.2%,98.1,96.9%,70.9%,83.8%,59.5%,56.8%,101%,64.7%,2.72% (active),95.5,114%
CC(=O)N1N=C(c2cccc(-n3cccc3)c2)CC1c1cccc(F)c1 (stereo not given),92.8%,100%,104%,88.5%,93.4%,84.9%,98.7%,81%,95.5%,103,103%,95.7%,97.1%,75.4%,123%,101%,86.5%,101%,94.4,90.3%
CCOc1ccc(C(=O)Nc2ncc(Cc3ccc(F)cc3)s2)cc1,14.7%,-18.2% (active),10.2%,29.6%,16%,27.4%,33.4%,33%,23.7%,61.9,-7.6% (active),41.3%,36%,41.9%,57.9%,37.6%,38%,13.9%,17.3,18.7%
NS(=O)(=O)c1ccc(-n2cc(CN3CCCCC3)nn2)cc1,107%,96.7%,92.8%,102%,104%,98.9%,99.6%,97.4%,101%,109,109%,101%,100%,82.2%,102%,107%,92.6%,93.6%,108,98.5%
COc1cc(OC)c(/C=C/S(=O)(=O)Cc2ccc(OC)c(NC(=O)CCC(=O)NO)c2)c(OC)c1,8.57% (active),3.2% (active),31.6%,23%,14.6%,28.7%,-31.6% (active),13.8%,10.4%,60,46.6%,36.1%,22.7%,34.1%,64.4%,28.1%,25.3%,-20.8% (active),11.5,17.2%
ClC(Cl)c1nc(-c2ccco2)n2nc(-c3ccccc3)cc2n1,12.8%,0.803% (active),88.5%,8.35% (active),-0.0523% (active),1.66% (active),98.1%,40.7%,98.2%,12.4,89.6%,4.01% (active),66.5%,35.3%,20.3%,-23.9% (active),-19.1% (active),-7.32% (active),89.8,66.6%
